PAFAH1B2 FP inh: PAFAH1B2 enzyme inhibitors, primary screen, biochemical, fluorescence polarization, human; recombinant PAFAH1B2, FP-rhodamine activity probe; AID 492953, 2010; inhibition, % at 3.39 µM; Platelet-activating factor acetylhydrolase IB subunit alpha2 (Homo sapiens), P68402; 340,000 tested, 1.2% active;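 active = inhibition above the mean of all tested compounds plus 3 SD, cut at about 24% in these data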;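 note: 0% = enzyme with DMSO and 100% = wells lacking PAFAH1B2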
Target sequence (P68402 whole entry, looked up): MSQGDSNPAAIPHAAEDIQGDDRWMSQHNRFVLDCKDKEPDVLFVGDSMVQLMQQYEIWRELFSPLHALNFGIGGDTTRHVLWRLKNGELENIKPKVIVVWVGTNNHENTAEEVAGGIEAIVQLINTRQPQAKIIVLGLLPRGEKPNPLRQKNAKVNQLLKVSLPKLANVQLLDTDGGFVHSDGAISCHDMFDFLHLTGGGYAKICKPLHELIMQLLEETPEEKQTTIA
pPAFAH FP inh: pPAFAH enzyme inhibitors, primary screen, biochemical, fluorescence polarization, human; AID 463082, 2010; recombinant pPAFAH, FP-rhodamine probe fluorescence polarization; 330,000 tested, 1.5% active; inhibition, % at 3.39 µM; Platelet-activating factor acetylhydrolase (Homo sapiens), Q13093;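 active = inhibition above the mean inhibition across the screen plus 3 SD, cut at about 25% in these data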;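 note: inhibitors block binding of the rhodamine activity-based probe so polarization drops; 0% = enzyme with DMSO and 100% = wells lacking pPAFAH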
Target sequence (Q13093 whole entry, looked up): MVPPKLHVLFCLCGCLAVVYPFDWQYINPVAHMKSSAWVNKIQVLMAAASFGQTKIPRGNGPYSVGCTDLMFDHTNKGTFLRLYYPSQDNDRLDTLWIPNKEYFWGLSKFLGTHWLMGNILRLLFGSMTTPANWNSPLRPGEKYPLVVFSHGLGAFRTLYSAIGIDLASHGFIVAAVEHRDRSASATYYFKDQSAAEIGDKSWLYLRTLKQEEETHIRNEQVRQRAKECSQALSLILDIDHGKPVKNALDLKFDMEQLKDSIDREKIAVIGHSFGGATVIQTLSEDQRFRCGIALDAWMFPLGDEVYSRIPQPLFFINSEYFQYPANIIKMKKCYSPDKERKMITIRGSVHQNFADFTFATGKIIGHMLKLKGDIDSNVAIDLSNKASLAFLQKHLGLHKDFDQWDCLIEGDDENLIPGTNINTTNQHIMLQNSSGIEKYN
PP5 primary: PP5 phosphatase inhibitors, primary screen, biochemical, fluorescence. 320,000 tested, 0.18% active. Serine/threonine-protein phosphatase 5 (Homo sapiens), P53041. inhibition, % at 6.7 µM. purified PP5c, OMFP substrate fluorescence;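 active = inhibition above the campaign's mean inhibition across all tested compounds plus 3 SD, cut at about 9.5% in these data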;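 note: 0% = DMSO only and 100% = 100 µM cantharidin control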
PP1 inh: PP1-alpha phosphatase inhibitors, primary screen, counter-screen for PP5 inhibitor project, biochemical, fluorescence, OMFP substrate, single point; Serine/threonine-protein phosphatase PP1-alpha catalytic subunit (Homo sapiens), P62136; 320,000 tested, 0.9% active; purified PP1alpha; AID 2235, 2010; inhibition, % at 6.7 µM;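 active = inhibition above the mean inhibition of all tested compounds plus 3 SD, computed separately for each screening campaign, cut at about 15% in these data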
PAFAH2 FP inh: PAFAH2 enzyme inhibitors, primary screen, biochemical, fluorescence polarization, human. recombinant PAFAH2, FP-rhodamine activity probe. 340,000 tested, 0.99% active. AID 492956, 2010. Platelet-activating factor acetylhydrolase 2, cytoplasmic (Homo sapiens), Q99487. inhibition, % at 3.39 µM;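 active = inhibition above the mean over all tested compounds plus 3 SD, cut at about 30% in these data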;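 note: inhibitors block probe labeling of enzyme so polarization drops; 0% = enzyme with DMSO and 100% = wells lacking PAFAH2 protein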
PAFAH1B3 FP inh: PAFAH1B3 enzyme inhibitors, primary screen, biochemical, fluorescence polarization, human. Platelet-activating factor acetylhydrolase IB subunit alpha1 (Homo sapiens), Q15102. recombinant PAFAH1B3, FP-rhodamine probe. inhibition, % at 3.39 µM. 340,000 tested, 0.28% active. AID 492972, 2010;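 active = inhibition above the screen-wide average of all tested compounds plus 3 SD, cut at about 25% in these data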;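 note: 0% = enzyme with DMSO only and 100% = wells lacking PAFAH1B3 protein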
pPAFAH confirm: pPAFAH (PLA2G7) enzyme inhibitors, confirmation, biochemical, fluorescence polarization, human. shares compounds with pPAFAH FP inh. recombinant pPAFAH, FP-Rh probe fluorescence polarization. inhibition, % at 3.39 µM. 2,300 tested, 72% active;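 active = mean inhibition of the triplicate above the hit cutoff set for the earlier primary screen, cut at about 25% in these data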;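 note: 0% = enzyme with DMSO and 100% = wells lacking pPAFAH enzyme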
Numbers without * were called inactive; . = no result given. A selection: hits, their analogues and other compounds. The true share with any hit is near 3.4%.

SMILES	PAFAH1B2 FP inh	pPAFAH FP inh	PP5 primary	PP1 inh	PAFAH2 FP inh	PAFAH1B3 FP inh	pPAFAH confirm
O=C(NCC(=O)N1CCN(c2ccccc2O)CC1)C1CCCCC1	2.0	37.3*	1.3	4.5	23.8	7.6	24.3
Cc1nc2cc(C(=O)OCC(=O)Nc3cccc(Cl)c3)ccc2n1-c1ccccc1	-3.5	42.8*	1.6	0.6	63.6*	-2.4	41.5*
CCOc1ccc(N(C)S(=O)(=O)c2ccc(C)c(C(=O)N3CCN(Cc4ccc5c(c4)OCO5)CC3)c2)cc1	1.3	7.4	.	.	-1.5	10.5	.
CCC(C(=O)OCC(=O)Nc1ccc(C)c(S(=O)(=O)N2CCOCC2)c1)c1ccccc1 (stereo unspecified)	10.4	3.1	4.2	-6.4	5.9	-1.8	.
Cc1coc2c1C(=O)C(=O)c1c-2ccc2c1CCCC2(C)C	27.3*	56.0*	1.1	1.7	75.5*	7.2	70.0*
CC(C)=CCC/C(C)=C/CNC(=O)C[C@H]1C[C@H](C(=O)N2CCCCC2)[C@@]2(C)c3[nH]c4cc(CCC(=O)N(C)C)ccc4c3CCN2C1=O	4.6	54.7*	.	.	9.6	6.9	42.0*
c1coc(-c2nc(-c3ccco3)c(-c3ccco3)nc2-c2ccco2)c1	45.2*	100.1*	2.0	42.9*	73.2*	46.9*	42.6*
O=S(=O)(NCc1ccccc1)NCc1ccccc1	1.3	4.8	1.6	1.6	7.9	6.0	.
COc1ccccc1-n1c(SCC(=O)Nc2cccc3ccccc23)nc(O)cc1=O	0.5	37.5*	0.5	9.5	-0.7	0.6	0.0
CC(C)(C)c1ccc(C(=O)Nc2sc3c(c2C(=O)O)CCC3)cc1	46.8*	36.7*	2.1	1.7	13.7	10.1	41.2*
Cc1ccc2nc(/C(C#N)=C/c3ccc(O)c(O)c3)[nH]c2c1	23.5	65.4*	7.1	5.6	27.2	46.6*	78.9*
O=C(N=C1SC2CS(=O)(=O)CC2N1c1ccc(Cl)cc1Cl)C1CC1 (stereo unspecified)	0.4	1.6	1.1	-0.7	-11.0	5.3	.
COc1ccc(-n2c(SCC(=O)Nc3ccccc3OC)nc(O)cc2=O)cc1	2.0	6.7	1.3	8.6	6.8	-3.0	.
Cc1cc(/C=C2/SC(=S)N(c3cccc(Cl)c3)C2=O)c(C)n1-c1cccnc1	2.0	39.4*	1.1	6.5	9.0	-6.5	36.9*
NC(=O)c1ccc(-n2nnnc2SCC(=O)c2ccc(O)c(O)c2)cc1	4.6	36.8*	3.8	1.1	14.1	15.6	66.8*
CN(C(=O)c1cccnc1)c1nnc(-c2cccnc2)s1	1.8	42.0*	-1.9	-2.2	-0.5	-4.3	3.0
O=C(CN(Cc1ccccc1)C(=O)CCl)c1cccc(Br)c1	-4.5	-2.8	1.1	-2.0	7.6	1.1	.
CCC(=O)N1CCc2cc(Br)c(S(=O)(=O)CCC(=O)NCCc3ccccc3)cc21	2.1	.	.	.	0.0	2.9	.
CCNCc1ccccc1OCc1ccccc1	3.2	-2.8	0.7	-2.6	-0.7	7.7	.
CCOc1ccc(NS(=O)(=O)c2ccc(C(=O)NCC(c3ccc(OC)cc3)N3CCOCC3)cc2)cc1 (stereo unspecified)	3.0	50.4*	0.2	-2.9	4.0	-1.0	59.0*
CCOc1ccc(NC(C)c2cc(Cl)ccc2O)cc1 (stereo unspecified)	2.5	5.1	1.7	-0.3	5.9	-0.5	.
NC(=O)CC(NC(=O)Cc1cccc2ccccc12)c1ccc(NC2CCCC2)c([N+](=O)[O-])c1 (stereo unspecified)	5.0	.	.	.	4.6	12.2	.
C[C@H]1COC2=C1C(=O)C(=O)c1c2ccc2c1CCCC2(C)C	18.2	79.8*	5.8	3.2	41.5*	28.4*	73.8*
O=C(COC(=O)c1ccc(S(=O)(=O)N2CCCCC2)cc1)Nc1ccccc1Cl	-2.3	.	.	.	9.6	6.9	.
O=C(N/N=C1/CC2CCC1C2)c1cc2ccccc2cc1O (stereo unspecified)	0.4	45.8*	0.0	5.2	2.9	-2.3	4.3
SMILES	PAFAH1B2 FP inh	pPAFAH FP inh	PP5 primary	PP1 inh	PAFAH2 FP inh	PAFAH1B3 FP inh	pPAFAH confirm
COc1cccc(CN(C)CCCn2cnc(C(=O)Nc3ccc(C)c(C)c3)n2)c1	7.1	.	.	.	-10.1	3.2	.
O=S(=O)(c1ccc(NC(=S)N/N=C/c2ccc(O)c(O)c2)cc1)N1CCOCC1	6.0	65.2*	1.3	-1.5	4.8	12.4	61.1*
C=CCn1c(N/N=C/c2ccc(O)cc2)nc2ccccc2c1=O	5.1	35.1*	3.2	-0.9	4.3	1.1	8.8
CCOc1ccc2cc(C#N)c(SCC(=O)N3CCOCC3)nc2c1	0.0	81.5*	1.1	-3.7	0.7	7.0	6.3
COCCN=C1Sc2nc3ccc(C)cc3cc2CN1Cc1cccs1	-1.8	40.5*	-1.3	5.1	6.8	7.3	60.5*
CCOC(=O)C1CCCN(S(=O)(=O)c2ccc(S(=O)(=O)N3CCCC3)cc2)C1 (stereo unspecified)	-3.5	-5.3	-1.9	-1.1	14.8	6.9	.
COC(=O)c1ccc(=O)c2nc3/c(=C/O)c(O)cc(=O)c3[nH]c12	60.3*	91.5*	2.2	48.7*	81.2*	65.6*	91.3*
Cc1ccc(S(=O)(=O)N2CCN(C(=O)C3CCN(c4ncnc5sc(C)c(C)c45)CC3)CC2)c(C)c1	-1.0	.	.	.	4.1	2.0	.
CC(=O)OCCCNc1cc(SCc2ccco2)c2nonc2c1[N+](=O)[O-]	-0.5	38.9*	2.5	3.6	13.0	2.7	3.0
COc1ccc(/C=C(/NC(=O)c2ccco2)C(=O)N2CCCCC2)cc1	4.0	4.4	0.9	-1.4	-1.8	10.6	.
O=C(O)CC1S/C(=N/N=C/c2ccc(-c3ccc(Cl)c([N+](=O)[O-])c3)o2)NC1=O (stereo unspecified)	-1.6	35.8*	-1.0	-0.7	6.9	0.1	5.9
CCOc1ccccc1NC(=O)C(=O)CC(=O)c1ccc(OC)cc1	-1.2	-3.2	0.6	0.8	-1.8	12.7	.
COc1ccc(CNc2cc(C)ccn2)cc1	1.2	1.0	0.1	-0.1	6.5	1.9	.
CCSc1nsc(NC(=O)Nc2cccc(F)c2)n1	4.6	-6.2	-1.3	14.2	-29.1	0.2	.
CC1(C)Cc2ccccc2C(=NCC(=O)O)N1	3.1	35.5*	3.4	-4.6	-5.6	10.1	2.5
COCCN(C(=O)c1ccc(C)o1)c1c(N)n(CC(C)C)c(=O)[nH]c1=O	3.5	3.2	4.0	1.4	2.7	-0.5	.
